# Reference: the supplement of paper PMC8371130
# Test system: HL-1
# Assay: relative cell viability (CellTiter-Glo) vs DMSO control (% of DMSO control); higher = more viable cells
# Outline: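 HL-1 mouse atrial cardiomyocytes were plated in 384-well plates at 1000 cells per well together with compounds at 40, 200, 1000 or 5000 nM in 0.01% DMSO. One day later, cells went to a hypoxic workstation (1% O2) for 48 h, then were reoxygenated for 24 h in a normal incubator, or stayed in normoxia for the same time. Cell viability was read by CellTiter-Glo luminescence and normalised to vehicle-treated control cells.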
# [1] = oxygen condition: hypoxia 48 h (1% O2) + reoxygenation 24 h, 40 nM
# [2] = oxygen condition: hypoxia 48 h (1% O2) + reoxygenation 24 h, 200 nM
# [3] = oxygen condition: hypoxia 48 h (1% O2) + reoxygenation 24 h, 1000 nM
# [4] = oxygen condition: hypoxia 48 h (1% O2) + reoxygenation 24 h, 5000 nM
# [5] = oxygen condition: normoxia 72 h, 40 nM
# [6] = oxygen condition: normoxia 72 h, 200 nM
# [7] = oxygen condition: normoxia 72 h, 1000 nM
# [8] = oxygen condition: normoxia 72 h, 5000 nM
SMILES,relative cell viability [1],relative cell viability [2],relative cell viability [3],relative cell viability [4],relative cell viability [5],relative cell viability [6],relative cell viability [7],relative cell viability [8]
C[C@@H](NCCCc1cccc(C(F)(F)F)c1)c1cccc2ccccc12,102,102,105,102,95.2,95.9,109,106
C[C@@H](Oc1cc(-c2cnn(C3CCNCC3)c2)cnc1N)c1c(Cl)ccc(F)c1Cl [Crizotinib],94.3,92.1,99.2,70.3,98.8,98.6,87.4,52
O=C(CCCN1CC=C(n2c(=O)[nH]c3ccccc32)CC1)c1ccc(F)cc1 [Droperidol],94.9,102,105,103,97.3,97,93.9,106
NC[C@H]1CC[C@H](C(=O)O)CC1 [Tranexamic acid],99.9,102,100,104,101,104,102,112
CCC1=C(C)CN(C(=O)NCCc2ccc(S(=O)(=O)NC(=O)N[C@H]3CC[C@H](C)CC3)cc2)C1=O [Glimepiride],93.1,96.3,95.2,106,88.9,77.4,94.7,105
CCOC(=O)c1c(C)n(C)c2ccc(O)cc12 [Mecarbinate],102,102,101,113,101,99.4,106,110
CN(C)CC/C=C1/c2ccccc2Sc2ccc(Cl)cc21 [Chlorprothixene],105,112,102,115,108,107,118,118
NS(=O)(=O)c1cc2c(cc1Cl)N=CNS2(=O)=O [Chlorothiazide],117,112,113,111,109,104,103,110
CCCCCN(C)CCC(O)(P(=O)(O)O)P(=O)(O)O [Ibandronate sodium],100,95.3,93.1,91,99.9,99.4,92.6,84.4
CC1CCc2cc(F)cc3c(=O)c(C(=O)O)cn1c23 (stereo not drawn) [Flumequine],104,98.4,117,108,106,120,104,98.2
O=P(O)(O)C(O)(Cc1cccnc1)P(=O)(O)O [Risedronic acid],94,101,96.4,71.4,99,108,105,107
